# Reference: PubChem BioAssay (NCATS)
# Values joined by “and” are separate entries in the source; they are usually repeats but may differ in a detail not shown here. Equal entries are not always repeated. Results filed as inconclusive are left out. Active and inactive are the calls of the source. Unless noted, calls come from the whole dose curve; as a rule, active = well fitted curve in the direction sought with a large enough effect; inconclusive = small, poorly fitted or top-dose-only effect, or another doubt; inactive = no such curve, though single readings can be large; an effect the other way counts as inactive or inconclusive.
# Assays:
# [1] = qHTS assay for small molecule agonists of the antioxidant response element (ARE) signaling pathway measured by Nrf2-dependant transcriptional activity (AID 720636; active = well fitted curve in the direction sought with a large enough effect in the repeat runs; an effect the other way counts as inactive or inconclusive;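 note: HepG2 cells with an ARE-driven luciferase reporter; % of control where 0% means no effect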)
# Outline: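 Attachment 6 hr at 37 C, then compound versus DMSO vehicle for 16 hr in ARE-luc HepG2 cells (1% dialyzed FBS); luminescence recorded 30 min after ONE-Glo addition at room temperature.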
# [2] = qHTS assay for small molecule antagonists of the retinoid-related orphan receptor gamma (ROR-gamma) signaling pathway - cell viability counter screen (AID 720652; active = well fitted curve in the direction sought with a large enough effect in the repeat runs; an effect the other way counts as inactive or inconclusive;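 note: CHO reporter cells with doxycycline-induced ROR-gamma expression; compound exposure lasted 16 hr before ATP read; % is set by controls: 0 for no effect and ±100 for the full control effect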)
# Outline: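 Steps: seed CHO cells bearing TET-inducible ROR and ROR response element-luciferase; rest 5 hr at 37 C; add compound, then doxycycline; incubate 16 hr; add CellTiter-Glo and read luminescence as ATP-based viability.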
# [3] = qHTS assay for small molecule agonists of the antioxidant response element (ARE) signaling pathway measured by Nrf2-dependant transcriptional activity - cell viability counter screen (AID 720653; active = well fitted curve in the direction sought with a large enough effect in the repeat runs; an effect the other way counts as inactive or inconclusive; note: % is set by controls: 0 for no effect and ±100 for the full control effect); settings: ARE-bla HepG2 viability, CellTiter-Glo ATP luminescence, 16 h; max response: stronger effect = lower value
# Outline: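 Cytotoxicity counter screen: intracellular ATP quantified by CellTiter-Glo luminescence in the same ARE-bla HepG2 plates, after 16 h compound exposure and a 2 h beta-lactamase substrate step.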
# [4] = qHTS Assay for Identifying Gametocytocidal Compounds (AID 743244); note: potency is the fitted concentration of half-maximal effect;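 for max response: % is set by controls: 0 for no effect and ±100 for the full control effect; actives lower the fluorescent signal which means gametocytes are killed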; settings: P. falciparum 3D7 stage III-V gametocytes, alamarBlue, 72 h; max response: stronger effect = lower value
# Outline: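 Viability read-out was resazurin reduction (alamarBlue, 24 h) measured at Ex 525/Em 598 nm. Beforehand, late-stage (III-V) 3D7 P. falciparum gametocytes at 20,000 cells/well were incubated with compound 72 h at 37C under 5% CO2.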
# [5] = qHTS assay for cell viability of HEK293 cells (AID 743288); settings: ATP luminescence (CellTiter-Glo), 18 h, stronger effect = lower value; note: % is set by controls: 0 for no effect and ±100 for the full control effect; nearly all actives have a fitted effect of over 50% in size
# Outline: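 Steps: plate 2,000 parental HEK293 cells per well; incubate ≥5 h, 37 C; add compounds in DMSO; incubate 18 h, 37 C; add CellTiter-Glo; wait 30 min at room temperature; read luminescence.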
# [6] = qHTS assay for cell viability of the p53RE-bla HCT-116 cell line (AID 743292); note: nearly all actives have a fitted effect of over 55% in size; note: potency is the fitted concentration of half-maximal effect
# Outline: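 Compound-exposed HCT-116 (p53RE-bla) cells, 4,000 per well, were kept 16 h at 37 C following a 5 h preincubation. Cell number was estimated from total ATP by CellTiter-Glo luminescence read after 30 min at room temperature.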
# [7] = biological target: Tyrosine-protein kinase Yes (Homo sapiens) (UniProt P07947); assay: qHTS for small molecule inhibitors of Yes1 kinase: Primary Screen (AID 686947); note: nearly all actives have a fitted effect of over 60% in size; note: potency is the fitted concentration of half-maximal effect
# Chain of Tyrosine-protein kinase Yes (Homo sapiens) (P07947 whole entry, looked up): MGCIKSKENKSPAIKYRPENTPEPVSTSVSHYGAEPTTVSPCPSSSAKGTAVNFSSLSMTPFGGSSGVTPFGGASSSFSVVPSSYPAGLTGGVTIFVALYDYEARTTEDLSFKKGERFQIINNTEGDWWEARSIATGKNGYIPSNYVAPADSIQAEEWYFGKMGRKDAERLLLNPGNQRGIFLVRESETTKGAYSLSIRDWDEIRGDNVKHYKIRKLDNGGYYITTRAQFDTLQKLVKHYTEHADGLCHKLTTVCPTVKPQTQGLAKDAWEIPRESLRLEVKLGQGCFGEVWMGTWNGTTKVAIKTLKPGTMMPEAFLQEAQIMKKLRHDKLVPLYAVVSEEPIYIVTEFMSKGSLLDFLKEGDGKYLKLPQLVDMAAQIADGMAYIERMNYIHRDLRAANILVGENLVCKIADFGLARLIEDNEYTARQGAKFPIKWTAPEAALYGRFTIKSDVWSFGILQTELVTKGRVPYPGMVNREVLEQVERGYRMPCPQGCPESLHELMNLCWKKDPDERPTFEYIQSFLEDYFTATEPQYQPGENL
# Outline: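 ADP-Glo luminescence reports ADP formed by 4 nM Yes1 phosphorylating poly(E4Y) (0.3 mg/mL) with 0.1 mM ATP for 60 min at room temperature, following 20 min compound preincubation; normalised between DMSO wells with and without enzyme.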
# [8] = qHTS for small molecule inhibitors of Yes1 kinase: Counter Assay (AID 686950);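 note: no kinase present so only ADP-Glo detection of a fixed ADP amount is tested; luminescence from ADP-Glo reporting ADP in a fixed ATP and ADP mixture; 0% = DMSO wells with ATP plus ADP and -100% = ATP-only wells without ADP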
# Outline: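 ADP-Glo luminescence read after a 60 min room-temperature incubation of compound with an ATP/ADP mix (0.08 mM/0.02 mM) and no kinase, following a 20 min compound preincubation. Signal scaled between ATP+ADP (max) and 0.1 mM ATP-only (min) wells; Tris pH 7.5, Mg2+, DTT.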
# [9] = qHTS for compounds that reverse cellular toxicity of Amyloid beta (A-beta) peptide in yeast: LOPAC Validation Assay (AID 720559);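 note: plate controls were DMSO for no effect and equimolar ferric chloride plus clioquinol rescue for full effect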
# Outline: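 Yeast expressing toxic A-beta grown with pinned compounds at 30 C for 48 hr. Growth measured as absorbance at 600 nm; data normalized to DMSO and to an equimolar FeCl3/clioquinol mixture as positive control.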
# [10] = qHTS for Activators of Parkin Expression: LOPAC Validation Assay (NLuc Reporter) (AID 720572)
# Outline: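 Compound effects on Parkin promoter activity were measured as NanoLuc luminescence after 24 h at 37 C. The neuronal reporter line also carried FLuc, which was read first. LOPAC compounds were tested at 7 concentrations, with normalization to DMSO (0%) and positive control (100%).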
# [11] = qHTS for Activators of Parkin Expression: LOPAC Validation Assay (FLuc Reporter) (AID 720573)
# Outline: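 Neuronal cell line stably expressing FLuc/NLuc coincidence reporter under the Parkin promoter, 1,500 cells/well, dosed 24 h after seeding in 7-point series for 24 h at 37 C. FLuc luminescence read; normalized to DMSO and positive control (100%).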
# [12] = biological target: T1, Hexokinase-4 (Homo sapiens) + Glucokinase regulatory protein (Homo sapiens) (UniProt P35557+Q14397); assay: qHTS assay for inhibitors of recombinant human GCK-GKRP interaction: Diaphorase-coupled assay (AID 743205)
# T1 sequence (P35557 whole entry, looked up): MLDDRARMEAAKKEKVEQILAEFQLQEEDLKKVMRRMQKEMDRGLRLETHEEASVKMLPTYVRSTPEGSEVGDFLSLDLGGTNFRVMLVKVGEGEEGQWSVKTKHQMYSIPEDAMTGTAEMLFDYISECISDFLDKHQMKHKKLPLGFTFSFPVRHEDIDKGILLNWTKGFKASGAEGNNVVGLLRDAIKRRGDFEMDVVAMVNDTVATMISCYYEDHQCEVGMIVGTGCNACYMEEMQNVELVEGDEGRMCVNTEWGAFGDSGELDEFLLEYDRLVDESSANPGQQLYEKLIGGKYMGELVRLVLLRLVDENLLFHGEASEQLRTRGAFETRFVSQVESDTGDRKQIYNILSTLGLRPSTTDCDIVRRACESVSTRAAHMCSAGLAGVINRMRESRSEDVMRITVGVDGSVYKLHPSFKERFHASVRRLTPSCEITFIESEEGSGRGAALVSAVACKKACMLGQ
# T1 sequence (Q14397 whole entry, looked up): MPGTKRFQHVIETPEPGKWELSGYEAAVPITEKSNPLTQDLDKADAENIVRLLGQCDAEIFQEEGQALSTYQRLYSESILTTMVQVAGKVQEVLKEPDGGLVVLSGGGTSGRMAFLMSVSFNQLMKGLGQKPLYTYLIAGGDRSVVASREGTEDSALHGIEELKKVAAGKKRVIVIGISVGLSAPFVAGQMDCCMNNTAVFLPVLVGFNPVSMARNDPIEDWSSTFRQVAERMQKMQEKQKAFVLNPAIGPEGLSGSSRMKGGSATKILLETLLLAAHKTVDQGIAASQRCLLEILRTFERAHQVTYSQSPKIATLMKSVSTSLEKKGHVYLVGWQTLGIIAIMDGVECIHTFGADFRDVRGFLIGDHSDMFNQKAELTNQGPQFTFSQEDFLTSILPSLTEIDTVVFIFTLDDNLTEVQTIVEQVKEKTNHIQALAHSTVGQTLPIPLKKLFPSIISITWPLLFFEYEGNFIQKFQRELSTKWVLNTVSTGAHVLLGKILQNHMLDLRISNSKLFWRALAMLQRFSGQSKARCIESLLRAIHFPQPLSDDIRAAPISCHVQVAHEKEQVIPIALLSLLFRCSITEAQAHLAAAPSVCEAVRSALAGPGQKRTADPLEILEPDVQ
# Outline: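 Compounds pre-incubated 20 min with substrate, then 10 nM GST-GCK with 10 nM FLAG-GKRP added. GCK activity coupled via G6PDH and diaphorase to resorufin (5 mM glucose, 0.4 mM ATP, 0.15 mM NADP+, pH 7.6), read kinetically over 30 minutes at Ex 525/Em 590 nm.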
# [13] = biological target: T1, Hexokinase-4 (Homo sapiens) + Glucokinase regulatory protein (Homo sapiens); assay: qHTS assay for inhibitors of recombinant human GCK-GKRP interaction: ADP-Glo assay (AID 743206);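 note: plate controls were DMSO plus enzyme for no effect and no enzyme for full effect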
# Outline: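 Pin-transferred compounds meet a 15 nM GST-GCK/15 nM FLAG-GKRP/2 uM S6P mix (dispense concentrations). ATP is then added to 0.4 mM final with 5 mM glucose, and the reaction runs 60 min at room temperature. ADP is quantified luminescently.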
# [14] = biological target: T1, Hexokinase-4 (Homo sapiens) + Glucokinase regulatory protein (Homo sapiens); assay: qHTS assay for inhibitors of recombinant human GCK-GKRP interaction: HTRF assay (AID 743207);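 note: 0% = DMSO with GCK present and -100% = DMSO wells lacking GCK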
# Outline: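 HTRF binding of 5 nM GST-GCK and 5 nM FLAG-GKRP with 2 uM S6P in pH 7.1 Hepes buffer (MgCl2, KCl, DTT, Tween 20, BSA). Anti-FLAG XL665 and anti-GST donor added, 60 min at room temperature; 665/615 nm read, normalized to with- and without-GCK controls.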
# [15] = qHTS profiling for inhibitors of Plasmodium falciparum (3D7) proliferation (AID 743322);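 note: infected erythrocytes exposed to compound for 72 h before lysis; 100% = DMSO vehicle wells and 0% = 0.29 µM artemisinin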; settings: P. falciparum 3D7 proliferation; at 28.7 µM (top of the series)
# Outline: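 Parasite DNA was quantified by SYBR Green I fluorescence (ex 485, em 535 nm) after overnight lysis in saponin/Triton buffer at room temperature. Cultures at 0.3% parasitemia and 2.5% hematocrit were first exposed to compound for 72 h at 37 C; signals were normalised to artemisinin (0.29 uM) and vehicle wells.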
# [16] = qHTS profiling for inhibitors of Plasmodium falciparum (DD2) proliferation (AID 743323; call rule not given here); settings: lower = more inhibition; at 28.7 µM (top of the series)
# Outline: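 P. falciparum Dd2-infected erythrocytes (0.3% parasitemia, 2.5% hematocrit) exposed 72 h at 37 C, 5% CO2. Lysis with SYBR Green, overnight at room temperature, fluorescence 485/535 nm; normalized to 0.29 uM artemisinin and DMSO.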
smiles,measurement,setting,value
O=C(NO)c1ccccc1,outcome,[1],inactive
same,outcome,[2],inactive
same,max response,[3],-9.7% (inactive)
same,max response,[4],14.9% (inactive)
same,max response,[5],-10.3% (inactive)
same,Potency,[6],inactive
Brc1ccccc1-c1ccccc1,outcome,[1],inactive
same,outcome,[2],inactive
same,max response,[3],3.59% (inactive)
same,max response,[4],-19.3% (inactive)
same,max response,[5],-7.8% (inactive)
same,Potency,[6],inactive
COc1cc(C=O)ccc1O,outcome,[1],inactive
same,outcome,[2],inactive
same,max response,[3],-6.02% (inactive) and -3.47% (inactive)
same,max response,[4],16.9% (inactive)
same,max response,[5],-1.87% (inactive) and -5.65% (inactive)
same,Potency,[6],inactive
CN1CCC(Nc2ncc3ncnc(Nc4ccc(F)c(Cl)c4)c3n2)CC1,Potency,[7],3.45 µM (active)
same,outcome,[8],inactive
OCc1c[nH]c2ccccc12,outcome,[1],inactive
same,outcome,[2],inactive
same,max response,[3],3.93% (inactive)
same,max response,[5],5.55% (inactive)
same,Potency,[6],inactive
C[C@@H](O[C@H]1OCCN(Cc2n[nH]c(=O)[nH]2)[C@H]1c1ccc(F)cc1)c1cc(C(F)(F)F)cc(C(F)(F)F)c1,Potency,[7],inactive
same,outcome,[8],inactive
same,max response,[4],16.6% (inactive)
Cc1ccc(O)cc1,outcome,[1],inactive
same,outcome,[2],inactive
same,max response,[3],-5.41% (inactive)
same,max response,[5],0.239% (inactive)
same,Potency,[6],inactive
N[C@@H](Cn1ccc(=O)c(O)c1)C(=O)O,outcome,[9],inactive
same,outcome,[10],inactive
same,outcome,[11],inactive
same,outcome,[12],inactive
same,outcome,[13],inactive
same,outcome,[14],inactive
Brc1ccc([C@H]2CN3CCSC3=N2)cc1,outcome,[9],inactive
same,outcome,[10],inactive
same,outcome,[11],inactive
same,outcome,[12],inactive
same,outcome,[13],inactive
same,outcome,[14],inactive
Oc1ccccc1,outcome,[1],inactive
same,outcome,[2],inactive
same,max response,[3],-6.78% (inactive) and -2.25% (inactive) and 3.75% (inactive)
same,max response,[4],2.14% (inactive)
same,max response,[5],-3.62% (inactive) and -6.12% (inactive) and 4.72% (inactive)
same,Potency,[6],inactive
COc1ccccc1N1CCN(CCN2C(=O)CC3(CCCC3)CC2=O)CC1,outcome,[9],inactive
same,outcome,[10],inactive
same,outcome,[11],inactive
same,outcome,[12],inactive
same,outcome,[13],inactive
same,outcome,[14],inactive
CCN(CC)CCOc1ccc(/C(=C(\Cl)c2ccccc2)c2ccccc2)cc1,outcome,[1],inactive
same,Potency,[6],70.8 µM (active)
CCOC(=O)c1ccc(OCCN2C[C@H](O)[C@@H](O)[C@H](O)[C@H]2CO)cc1,max response,[4],-1.08% (inactive)
COc1cc(C(=O)NC2CCCNC2)cc(OC)c1OC (stereo unspecified),max response,[4],-0.328% (inactive)
CCCCCCCCCCCC[N+](C)(C)Cc1ccccc1,outcome,[1],inactive
same,max response,[3],-5.65% (inactive)
same,Potency,[4],5.01 µM (active)
same,max response,[5],-18.2% (inactive)
same,Potency,[6],inactive
CCCCCCCCCCCCCCCC[n+]1ccccc1,max response,[3],-10.4% (inactive)
same,max response,[5],-27.3% (inactive)
same,Potency,[6],inactive
O=C(Oc1ccccc1)c1cccc(C(=O)Oc2ccccc2)c1,max response,[3],-2.16% (inactive)
same,max response,[4],-7.52% (inactive)
same,max response,[5],-18.4% (inactive)
same,Potency,[6],inactive
CN(C)C(=O)CNC(=O)Cc1ccccc1,max response,[4],15% (inactive)
Nc1ccc(O)cc1,max response,[3],-19.2% (inactive)
same,max response,[5],-8.77% (inactive)
same,Potency,[6],inactive
CCCCCC1Nc2cc(C(F)(F)F)c(S(N)(=O)=O)cc2S(=O)(=O)N1 (stereo unspecified),max response,[4],13.4% (inactive)
COc1cc(C(=O)OC(COCCC(C)C)CN2CCOCC2)cc(OC)c1OC (stereo unspecified),max response,[4],4.25% (inactive)
CCCCCC[C@@H](CCC)C(=O)O,max response,[4],16.9% (inactive)
CC1CC(=O)NN=C1c1ccc(NCC(C)(C)NCC(O)COc2cc(Cl)ccc2C#N)cc1 (stereo unspecified),max response,[4],11.8% (inactive)
CC1(C)S[C@@H]2[C@H](NC(=O)C(c3ccccc3)S(=O)(=O)O)C(=O)N2[C@H]1C(=O)O (stereo partly specified),max response,[4],-17.7% (inactive)
c1ccc2occc2c1,outcome,[2],inactive
same,max response,[3],3.88% (inactive) and -20.4% (inactive) and 16.8% (inactive)
same,max response,[4],-7.52% (inactive)
same,max response,[5],-2.02% (inactive) and -29.2% (inactive) and -7.14% (inactive)
same,Potency,[6],inactive
CC(NN)c1ccccc1 (stereo unspecified),max response,[4],-6.49% (inactive)
Nc1ccc2cc3ccc(N)cc3nc2c1,Potency,[4],12.6 µM (active)
Nc1cccc2c(N)cccc12,outcome,[2],inactive
same,max response,[5],-10.7% (inactive) and -9.55% (inactive)
same,Potency,[6],inactive
CC(=O)OC/C=C(C)/C=C/C=C(C)/C=C/C1=C(C)CCCC1(C)C,outcome,[2],inactive
same,max response,[3],6.19% (inactive) and 7.05% (inactive)
same,max response,[4],-2.65% (inactive)
same,max response,[5],-22.5% (inactive) and -3.76% (inactive)
same,Potency,[6],inactive
O=C(CS(=O)Cc1ccco1)NC/C=C\COc1cc(CN2CCCCC2)ccn1 (stereo unspecified),max response,[4],9.57% (inactive)
CN1C(=O)c2ccccc2C1=O,outcome,[1],inactive
same,max response,[3],-2.52% (inactive)
same,max response,[4],10.3% (inactive)
same,max response,[5],-9.41% (inactive)
same,Potency,[6],inactive
OCCOCCN1CCN(C(c2ccccc2)c2ccc(Cl)cc2)CC1 (stereo unspecified),outcome,[1],inactive
same,max response,[3],-5.74% (inactive)
same,max response,[4],-10.6% (inactive)
same,max response,[5],-17.9% (inactive)
same,Potency,[6],inactive
O=C(Nc1ccc(Cl)cc1)Nc1ccc(Cl)c(Cl)c1,outcome,[1],inactive
same,Potency,[6],inactive
same,remaining parasite growth % (stronger effect = lower value),[15],-1.23%
same,"activity, percent of control",[16],-0.0718%
CC(=O)CC/C=C(\C)CC/C=C(\C)CC/C=C(\C)CCC=C(C)C,max response,[4],-1.07% (inactive)
CN1CCC(=C2c3ccccc3CCc3cccnc32)CC1,max response,[4],7.49% (inactive)
COc1c(N2C[C@@H]3CCCN[C@@H]3C2)c(F)cc2c(=O)c(C(=O)O)cn(C3CC3)c12,max response,[4],11.5% (inactive) and 6.91% (inactive)
CCN1CCN(c2cc(-c3ccc(F)cc3)c3c(n2)CCCCCC3)CC1,max response,[4],9.24% (inactive)
Cc1ncc(CO)c(CO)c1O,outcome,[1],inactive
same,max response,[3],-5.07% (inactive)
same,max response,[4],-15.9% (inactive)
same,max response,[5],-15.6% (inactive)
same,Potency,[6],inactive
CCCC(=O)c1cc(O)c(O)cc1O,outcome,[1],inactive
same,max response,[3],-22.5% (inactive)
same,max response,[4],30.2% (inactive)
same,max response,[5],-20% (inactive)
same,Potency,[6],inactive
